From PubChem
EWS-Fli block: EWS/Fli transcriptional activity inhibition; inhibition, % at 12.6 µM; A673 NR0B1-luciferase reporter, viability-normalised; 350,000 compounds, 0.67% hits;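 active = mean inhibition of at least 50% after viability correction, with every replicate also passing that limit; inconclusive = mean reaches 50% but only one of two replicates passes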;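 note: firefly luciferase signal divided by Alamar Blue viability fluorescence both relative to DMSO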
GAA850 FXN act: frataxin GAA850 promoter activation; HEK293 lucGAA850 FXN promoter luciferase reporter, 24 h; percent of 10 µM SAHA response; activation, % at 6 µM; 360,000 compounds, 0.56% hits; AID 540364;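 active = activation above the average of all compounds screened plus 3 SD, cutoff fixed separately per campaign, cut at about 7.5% in these data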;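 note: 0% = DMSO wells and 100% = 10 µM SAHA wells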
HIV Env fusion: inhibitors of HIV Env-mediated cell fusion; HeLa-JRFL Env/CEM21 cell fusion, luciferase; inhibition, % at 12.3 µM; 360,000 compounds, 1.1% hits;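 active = mean replicate inhibition score of at least 50 and every replicate individually at or above 50; inconclusive = only one of the two criteria met; inactive = mean below 50 and not all replicates reaching 50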;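 note: 0% = plate neutral controls and 100% = maraviroc near 300 nM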
PAX8 reporter: inhibitors of PAX8 transcriptional activity in RMG-I cells | RMG-I TPO-luciferase reporter, SteadyGlo, 24 h | inhibition, % at 12.6 µM | 360,000 compounds, 1.2% hits | AID 652154;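 active = mean replicate inhibition at least 60% with every replicate also reaching 60%; inconclusive = only one of the two criteria is met; inactive = mean below 60% and not all replicates reaching 60%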;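 note: luciferase light reporting Pax8 driven TPO promoter activity; plate controls were median of neutral control wells for no effect and mitoxantrone controls for full effect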
CFTR F508del cor: correctors of CFTR F508del function in bronchial epithelial cells. CFBE cells, YFP halide quenching; stimulated with forskolin plus potentiator P3; % fluorescence drop versus neutral controls. activity (quench increase), % at 7.58 µM. 350,000 compounds, 0.36% hits. AID 720511;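 active = mean added fluorescence quench of at least 8% versus neutral control, with both replicates also reaching 8%; inconclusive = only one of the mean or replicate conditions met; inactive = mean below 8% and not both replicates reaching 8%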;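 note: cells transiently co-express mutant CFTR-F508del with the halide-sensitive YFP; corrector assay measuring rescue of mutant channel to the surface after 24 h compound exposure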
GAA30 counter: GAA30 FXN promoter activation counter-screen. HEK293 lucGAA30 FXN promoter luciferase, 24 h; DMSO = 0%, 5 µM ipriflavone = 100%. 1,900 compounds, 66% hits. AID 588350. shares compounds with GAA850 FXN act. activation, % at 6 µM;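 active = mean activation above the mean of solvent-only control wells plus 3 SD, cut at about 22% in these data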;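 note: counterscreen of GAA850 promoter hits where activity marks nonselective or luminescence artifacts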
GAA850 confirm: GAA850 FXN promoter activation confirmation; shares compounds with GAA850 FXN act; HEK293 lucGAA850 FXN promoter luciferase reporter, 24 h; 100% = activation by SAHA; activation, % at 6 µM; 1,900 compounds, 86% hits; AID 588351;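 active = mean activation above a set limit taken from the primary screen, cut at about 8% in these data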;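 note: 0% = DMSO wells and 100% = 10 µM SAHA wells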
* = called active by the depositor; ? = inconclusive; nt = no result shown; [ ] = another dose, or the depositor's remark. Only some compounds are listed: those with a hit (about 2.5% of all), similar ones and a draw of the others.

SMILES	EWS-Fli block	GAA850 FXN act	HIV Env fusion	PAX8 reporter	CFTR F508del cor	GAA30 counter	GAA850 confirm
COc1ccc(Nc2nc(N)nc(CSC(=S)N3CCCCC3)n2)cc1	-25	8.2*	-10	-39	-2	69*	23*
C[C@@H]1CN([C@@H](C)CO)C(=O)c2cc(-c3cccc(C#N)c3)cnc2O[C@@H]1CN(C)C(=O)c1cnccn1	-17	nt	-1[16.7 µM]	-17	-1	nt	nt
N#CCn1c(C2CCCCC2)nc2ccccc2c1=O	nt	9.3*	0	-12	nt	26*	14*
CN(C)C(=O)C[C@H]1CC[C@@H]2[C@H](COC[C@@H](O)CN2C(=O)c2ccncc2)O1	6	nt	12[16.7 µM]	-4	2	nt	nt
O=C(Oc1c(-c2ccccc2)oc2ccccc2c1=O)c1ccccc1	nt	13*	-1	nt	nt	45*	19*
O=C(COC(=O)Cn1cnc2ccccc21)Nc1ccc(Br)cc1	-7	0	3	7	-2	nt	nt
C[C@H](CO)N1C[C@H](C)[C@@H](CN(C)C(=O)Nc2ccc(F)cc2)OCCCC[C@H](C)Oc2ccc(NS(=O)(=O)c3ccc(F)cc3)cc2C1=O	5	nt	-144[16.7 µM]	9	-1	nt	nt
OC[C@H]1O[C@@H](n2cnc3c(NC4CCCC4)nc(Cl)nc32)[C@H](O)[C@@H]1O	-3	8.5*	-2	12	1	31*	18*
O=C(NCCc1ccc(Cl)cc1)C1CCC(CNc2c(N3CCCCC3)c(=O)c2=O)CC1 (centres undefined)	-1	16*	7	4	-2	28*	5
COc1ccc(C(=O)NC(CC(C)C)C(=O)O)cc1OC (centres undefined)	nt	-1	-32	1	nt	nt	nt
Cc1ccc2c(COC(=O)c3ccccc3Cl)cc(=O)oc2c1	-33	8.5*	-79	-124	1	126*	42*
O=C(Nc1ccccc1N1CCN(C(=O)c2ccccc2)CC1)c1ccc(Cl)cc1	17	-2	-3	14	0	nt	nt
Cc1cc2nc(SCC(=O)Nc3ccccc3C(=O)O)[nH]c2cc1C	-34	9.6*	-39	-2	0	62*	18*
Cc1noc(C)c1S(=O)(=O)Nc1ccc2c(c1)CC(=O)N([C@@H](C)CO)C[C@@H](C)[C@H](CN(C)S(=O)(=O)c1c(C)noc1C)O2	-3	nt	-1[16.7 µM]	-24	3	nt	nt
CC1(Cc2ccc(F)cc2)C(=O)Nc2ccc(S(=O)(=O)NC3CCCCC3)cc21 (centres undefined)	-6	9.7*	46	12	-1	0	7
CC(C)CC#Cc1cnc2c(c1)C(=O)N([C@@H](C)CO)C[C@@H](C)[C@@H](CN(C)C(=O)c1cccc(F)c1)O2	5	nt	-2[16.7 µM]	-23	0	nt	nt
C[C@@H]1CN([C@@H](C)CO)S(=O)(=O)c2ccc(C3=CCCC3)cc2O[C@H]1CN(C)C(=O)c1cccnc1	4	nt	-20[16.7 µM]	nt	-1	nt	nt
O=C(Nc1ccccc1Cl)c1ccccc1CC(O)(c1ccccc1)c1ccccc1	7	14*	93*	-2	1	9	12*
CCN(C[C@@H]1[C@H](c2ccccc2)[C@@H](CO)N1C(C)=O)C(=O)c1ccccn1	-1	nt	nt	-12	1	nt	nt
Cc1ccccc1NC(=S)c1nc2ccccc2[nH]1	-20	6	-82	-12	nt	nt	nt
CC(C)CC#Cc1cnc2c(c1)C(=O)N([C@@H](C)CO)C[C@@H](C)[C@@H](CN(C)C(=O)Cc1ccncc1)O2	-13	nt	-40[16.7 µM]	-14	nt	nt	nt
CNC(=O)C[C@@H]1CC[C@H]2[C@H](COc3ccc(NS(=O)(=O)c4ccccc4C)cc3C(=O)N2C)O1	0	nt	19[16.7 µM]	4	0	nt	nt
CCNc1nc(CSc2ccccc2)nc2sc(C)c(C)c12	nt	18*	-11	22	nt	15	13*
C[C@@H]1CCCCO[C@H](CN(C)Cc2ccncc2)[C@@H](C)CN([C@H](C)CO)C(=O)c2cc(NC(=O)Nc3ccc(C(F)(F)F)cc3)ccc2O1	-9	nt	-12[16.7 µM]	1	-1	nt	nt
Fc1cccc(Cn2ccc(-c3ccc4c(c3)OCO4)n2)c1	nt	9.4*	-36	nt	nt	84*	25*
SMILES	EWS-Fli block	GAA850 FXN act	HIV Env fusion	PAX8 reporter	CFTR F508del cor	GAA30 counter	GAA850 confirm
C[C@H](CO)N1C[C@H](C)[C@H](CN(C)S(C)(=O)=O)OCCCC[C@H](C)Oc2ccc(NS(=O)(=O)c3cn(C)cn3)cc2C1=O	-7	nt	9[16.7 µM]	nt	-3	nt	nt
CN1C(=O)c2cc(NC(=O)C3CCCC3)ccc2OC[C@H]2O[C@@H](CC(=O)NCC3CC3)CC[C@@H]21	5	nt	3[16.7 µM]	27	-2	nt	nt
CCC(=O)N1C[C@@H](C)[C@@H](OC)CN(C)C(=O)c2cc(NC(=O)C3CCOCC3)ccc2OC[C@@H]1C	0	nt	nt	-29	-2	nt	nt
O=C1COc2ccc(C(=O)CCl)cc2N1	-1	9.8*	-9	-12	0	202*	-13
COc1ccccc1NC(=O)CC1C(=O)NCCN1C(=O)Nc1ccccc1 (centres undefined)	nt	8.0*	nt	nt	nt	18	8.0*
O=C(CNC1CCCCCC1)Nc1ccccc1N1CCCCC1	nt	1	?	20	nt	nt	nt
O=C(Nc1nnc(SCc2ccc(F)cc2)s1)C1CC(=O)N(Cc2ccccc2)C1 (centres undefined)	nt	11*	16	12	nt	25*	12*
C[C@@H]1CN([C@@H](C)CO)C(=O)c2c(c3ccccc3n2C)-c2ccccc2CO[C@H]1CN(C)S(=O)(=O)c1cn(C)cn1	-4	nt	-15[16.7 µM]	3	-1	nt	nt
Cn1cc([N+](=O)[O-])c(C(=O)Nc2ccc(-c3nc4ccccc4o3)cc2)n1	-64	8.8*	-62	20	-12	93*	31*
COC(=O)C(CC#Cc1ccc2c(c1)[C@]1(C(=O)N2)[C@H](C(=O)N2CCN(c3ncccn3)CC2)[C@H]2C(=O)O[C@H](c3ccccc3)[C@H](c3ccccc3)N2[C@@H]1c1ccc(OCCO)cc1)C(=O)OC	?	nt	-153[16.7 µM]	14	-3	nt	nt
CCOC(=O)C(=NCCCN(C)C)NNc1ccc(Br)cc1	-1	1	-8	0	-1	nt	nt
Nc1c(-c2ccccc2)cnc2c(-c3ccccc3)cnn12	19	8.4*	-369	-70	3	91*	35*
COc1ccc(S(=O)(=O)N(C)C[C@H]2Oc3ccc(NC(=O)Nc4ccc(F)cc4)cc3C(=O)N([C@@H](C)CO)C[C@H]2C)cc1	3	nt	nt	nt	-1	nt	nt
COc1ccc(NC(=O)C2C(=O)NC3(C)CC2c2ccccc2O3)cc1 (centres undefined)	nt	13*	nt	nt	nt	21	7
Cc1c(CCC(=O)NCC(=O)O)c(=O)oc2cc3occ(-c4ccccc4)c3cc12	8	9.4*	10	3	4	2	1
Cc1ccc(S(=O)(=O)N2CCC(=O)N(CCOC(=O)Nc3cccc(Cl)c3)CC2)cc1	8	9.4*	92*	19	-2	42*	19*
CCCC#Cc1ccc([C@H]2[C@@H](CO)N3C(=O)CN(C(=O)Nc4ccccc4F)C[C@H]23)cc1	3	nt	nt	nt	0	nt	nt
Cc1oc(=O)c(NC(=O)c2ccc(Cl)cc2)cc1C(=O)c1ccccc1	nt	12*	-214	-1	nt	7	8.9*
COc1ccc(-c2cc(C(F)(F)F)nc(S(=O)(=O)CCCC(=O)Nc3cccnc3Cl)n2)cc1OC	20	8.7*	2	72*	2	54*	52*
